This note sets out measurements from PubChem BioAssay.

Assay [1] concerns XIP peptide (Xip251-270) binding. Description: XIP fragment 251-270 binding compounds – biochemical, small-molecule microarray, fluorescence 635/667 nm, 0.1 µg/mL protein, primary screen (AID 1182). The note with it: fluorescent protein binding, 635 nm, higher = more signal, called active from +8 up or from −8 down.
For another assay, the system named is XIP peptide (Xip251-270). Description: compounds binding XIP fragment 251-270 – biochemical, small-molecule microarray, fluorescence 635/667 nm, 0.5 µg/mL protein, primary screen (AID 1183). The note with it: fluorescence 635 nm, higher = more signal.
Assay [2] in a line: blood-stage malaria parasite viability loss – strain 3D7, DAPI fluorescence, 100 nL, primary screen (AID 1184).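 Further: parasites grown inside human red blood cells in medium with human serum.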 The note with it: P. falciparum 3D7 growth, 3 d, higher = more signal.
For assay [3], the target named is Homeobox protein Hox-A13 (Mus musculus) (UniProt Q62424). Description: disruptors of Hoxa13 oligonucleotide interaction – biochemical, fluorescence polarization, labeled oligonucleotide, primary screen (AID 1185). The note with it: Hoxa13:DNA binding, 15 min, higher = more signal, called active from +8 up or from −8 down.

Calls of active or inactive are those of the source.

Chain of Homeobox protein Hox-A13 (Mus musculus) (Q62424 whole entry, looked up): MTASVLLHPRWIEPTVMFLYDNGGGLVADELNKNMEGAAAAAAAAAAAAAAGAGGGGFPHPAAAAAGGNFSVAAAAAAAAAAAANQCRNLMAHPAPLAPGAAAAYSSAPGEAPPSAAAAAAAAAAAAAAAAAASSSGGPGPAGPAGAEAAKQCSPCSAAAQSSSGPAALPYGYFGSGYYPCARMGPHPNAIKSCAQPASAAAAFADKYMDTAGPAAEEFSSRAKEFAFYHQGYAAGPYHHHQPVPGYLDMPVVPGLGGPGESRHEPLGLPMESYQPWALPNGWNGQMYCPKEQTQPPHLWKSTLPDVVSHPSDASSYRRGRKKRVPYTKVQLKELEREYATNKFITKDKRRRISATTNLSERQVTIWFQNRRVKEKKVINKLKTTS

`CCCNC(=O)OC[C@H]1O[C@H](CCON=CC[C@@H]2C=C[C@H](OC(C)=O)[C@@H](COC(C)=O)O2)C=C[C@@H]1Oc1ccc(OC)cc1`: the composite z-score in assay [1] is 0.27 (inactive); with XIP peptide (Xip251-270) it was 0.512. The z-score is -0.133 in assay [2] and -6.56 (inactive) in assay [3].
Take `COC(=O)[C@H](C)NC(=O)CCC1CC(OC(=O)NCCc2ccc(F)cc2)CC2(CCCC(COC(=O)NCCc3ccc(Cl)cc3)O2)O1` (stereo partly specified): the composite z-score in assay [1] was 0.503 (inactive); in the assay on XIP peptide (Xip251-270), 0.729. Also, the z-score in assay [2] was -1.5; in assay [3], -2.44 (inactive).
The like results for `CCOC(=O)NN=C1C[C@@H](O)[C@@H](O)[C@@H]2[C@@H]3C(=O)N(C(C)(C)C)C(=O)[C@@H]3CC[C@@H]12` were, in that order, 0.63 (inactive), -0.145, 0.439 and -1.69 (inactive).
In the same order, the values of `C#CCCCON=C1C[C@@H](O)[C@@H](O)[C@@H]2[C@@H]3C(=O)N(Cc4ccccc4)C(=O)[C@@H]3CC[C@H]12` are 0.136 (inactive), -0.102, -0.677 and -3.05 (inactive).
Consider `C[C@@H]1CCC2C(=O)N(Cc3ccccc3)C[C@@H](O)CN2[C@H]1c1ccc(Br)cc1` (stereo partly specified), for which the composite z-score in assay [1] is 1 (inactive); with XIP peptide (Xip251-270), 0.689. Further, the z-score in assay [2] was 0.787; in assay [3], -3.92 (inactive).
`CO[C@H]([C@@H](C)[C@H](OC)c1ccccc1)[C@H](C)[C@@H](OC)[C@H](C)C(C)=O`: the composite z-score in assay [1] was 0.111 (inactive); in the assay on XIP peptide (Xip251-270), -0.694. The z-score in assay [2] was 0.117; in assay [3], -1.36 (inactive).
The like results for `CO[C@@H]1COC(=O)CC=C[C@@H](C)[C@H](OC)COC(=O)[C@H](COCc2ccccc2)NC(=O)CC=C[C@H]1C` were, in that order, 0.025 (inactive), -0.988, -0.17 and -1.64 (inactive).
The like results for `CCN1C(=O)[C@H]2[C@H]3[C@H](O)[C@H](O)CC(=NOCc4ccccc4)[C@@H]3CC[C@H]2C1=O` were, in that order, -0.161 (inactive), 0.465, -0.165 and 0.697 (inactive).
On to `Cc1cc2c(nc1C)CCCN2CC(O)CN1CCN(C)CC1` (stereo unspecified), for which the composite z-score in assay [1] was 1.11 (inactive); in the assay on XIP peptide (Xip251-270) it was 0.362. Moreover, the z-score is 0.547 in assay [2] and -3.1 (inactive) in assay [3].
Take `C[C@@H]1C=CCC(=O)OC[C@H](C)C(=O)N2CCC[C@H]2C(=O)OC1`: the composite z-score was -0.318 (inactive) in assay [1] and 0.827 with XIP peptide (Xip251-270). Besides, the z-score was 0.207 in assay [2] and -0.596 (inactive) in assay [3].
In the case of `C#CCCCON=C1C[C@@H](O)[C@@H](O)[C@@H]2[C@@H]3C(=O)N(c4cccc(Oc5ccccc5)c4)C(=O)[C@@H]3CC[C@@H]12`, the composite z-score in assay [1] is -0.0382 (inactive); with XIP peptide (Xip251-270), 0.481. Further, the z-score in assay [2] was -1.96; in assay [3], -5.65 (inactive).
Take `O=C1[C@H]2[C@H]3[C@H](O)[C@H](O)CC(=NOCc4ccccc4)[C@@H]3CC[C@H]2C(=O)N1Cc1ccccc1`: the results for the composite z-score (in assay [1]; in the assay on XIP peptide (Xip251-270)) were -0.22 (inactive) and -0.0597, respectively. In addition, the z-score in assay [2] is 0.0087; in assay [3], -0.38 (inactive).
Turning to `CC(C)(C)N1C(=O)[C@H]2[C@H]3[C@H](O)[C@H](O)CC(=NO[C@@H]4O[C@H](CO)[C@@H](O)[C@H](O)[C@H]4O)[C@@H]3CC[C@H]2C1=O`, the composite z-score in assay [1] was 1.16 (inactive); in the assay on XIP peptide (Xip251-270), 0.26. The z-score is 2.01 in assay [2] and 0.0059 (inactive) in assay [3].
In the same order, the values of `CC(C)[C@H](NC(=O)OC(C)(C)C)[C@@H](O)CC(=O)OC(C)(C)C` are -0.182 (inactive), -0.4, -1.75 and -0.799 (inactive).
For the compound `COC(=O)C1=C(C)N(Cc2ccccc2)[C@]23O[C@](C(=O)OC)(C(=O)N2[C@@H]1c1ccccc1)[C@H]1CCOC(=O)[C@H]13`, the figures for the composite z-score (in assay [1]; in the assay with XIP peptide (Xip251-270)) were 0.303 (inactive) and -0.202, respectively. For the same compound, the results for the z-score in assay [2] and in assay [3] were -0.303 and -4.7 (inactive), respectively.
In the same order, the values of `C[C@H]1Cc2c(-c3ccccc3)nc3c(c2CO1)CN(CCOc1ccccc1)CC3` are 0.15 (inactive), 0.771, 1.18 and -5.41 (inactive).
The like results for `CC=CC1=C(CO)[C@H](O)[C@H]2O[C@H]2[C@H]1O` were, in that order, -0.461 (inactive), -0.229, 0.337 and -0.532 (inactive).
As to `O=C1[C@H]2[C@H]3[C@H](O)[C@H](O)CC(=NO[C@@H]4O[C@H](CO)[C@@H](O)[C@H](O)[C@H]4O)[C@@H]3CC[C@H]2C(=O)N1Cc1ccc2c(c1)OCO2`, the composite z-score is 0.297 (inactive) in assay [1] and 0.567 in the assay on XIP peptide (Xip251-270). The z-score in assay [2] was -1.06; in assay [3] it was -2.63 (inactive).
As to `COc1ccc(COC(=O)NN=C2C[C@@H](O)[C@@H](O)[C@@H]3[C@@H]4C(=O)N(c5ccc(F)cc5F)C(=O)[C@@H]4CC[C@@H]23)cc1`, the composite z-score in assay [1] was -0.413 (inactive); with XIP peptide (Xip251-270) it was -0.0386. Further, the z-score was -0.351 in assay [2] and -3.33 (inactive) in assay [3].
For `CO[C@H]1COC(=O)[C@H](C)COC(=O)CC=C[C@@H](C)[C@H](OC)COC(=O)CC=C[C@@H]1C`, the composite z-score is 0.159 (inactive) in assay [1] and -0.0452 in the assay with XIP peptide (Xip251-270). The z-score in assay [2] is 1.7; in assay [3] it was 0.149 (inactive).
As to `COC(=O)[C@H](C)NC(=O)CCC1CC(OC(=O)NCc2ccc3c(c2)OCO3)CC2(CCCC(COC(=O)NCCOc3ccccc3)O2)O1` (stereo partly specified), the composite z-score in assay [1] is -0.045 (inactive); with XIP peptide (Xip251-270), 0.588. Also, the values for the z-score in assay [2] and in assay [3] were -1.79 and -2.45 (inactive), respectively.
The like results for `CC(=O)O[C@H]1C2=C(C(=O)[C@@H]3O[C@@H]31)[C@H]1C(C)O[C@@H]2[C@@]23C(=O)[C@@H]4O[C@@H]4[C@@H](O)C2=CO[C@H](C)[C@@H]13` (stereo partly specified) were, in that order, -0.179 (inactive), -0.697, -0.771 and -0.465 (inactive).
For the compound `CC(C)CON=C1C[C@@H](O)[C@@H](O)[C@@H]2[C@@H]3C(=O)N([C@@H](C)c4ccccc4)C(=O)[C@@H]3CC[C@H]12`, the figures for the composite z-score (in assay [1]; with XIP peptide (Xip251-270)) were -0.0093 (inactive) and 0.402, respectively. Further, the z-score is 0.529 in assay [2] and 0.0364 (inactive) in assay [3].
As to `C[C@H]1CC[C@@H](C(=O)O)N[C@@H]1c1ccc(C#CCN(C)C)cc1`, the figures for the composite z-score (in assay [1]; in the assay with XIP peptide (Xip251-270)) were 0.908 (inactive) and 0.512, respectively. Also, the z-score in assay [2] was -0.0492; in assay [3], -1.16 (inactive).
In the same order, the values of `CCOC(=O)[C@H](CC(C)C)NC(=O)CCC1CC(OC(=O)NCc2cccc3ccccc23)CC2(CCCC(COC(=O)NCCN3CCOCC3)O2)O1` (stereo partly specified) are 0.0634 (inactive), 0.464, -1.71 and -4.01 (inactive).
Regarding `O=C1[C@H]2[C@H]3[C@H](O)[C@H](O)CC(=NOCc4ccccc4)[C@H]3CC[C@H]2C(=O)N1c1ccc(F)cc1F`, the composite z-score in assay [1] is -0.0939 (inactive); in the assay on XIP peptide (Xip251-270), 0.159. Moreover, the z-score was -1.08 in assay [2] and 1.02 (inactive) in assay [3].
The like results for `O=C1[C@H]2[C@H]3[C@H](O)[C@H](O)CC(=NOC[C@@H](O)COCc4ccco4)[C@H]3CC[C@H]2C(=O)N1Cc1ccc2c(c1)OCO2` were, in that order, 0.525 (inactive), 0.127, 0.436 and -0.743 (inactive).
In the same order, the values of `CC(C)CON=C1[C@H]2CCn3c(=O)n(-c4ccccc4)c(=O)n3[C@H]2[C@H](O)[C@@H]2O[C@H]12` are 0.142 (inactive), 0.263, -1.94 and -0.738 (inactive).
The like results for `CCc1cc2c(nc1CC)CCN(CCC(C)=NOC[C@@H](O)[C@H]1O[C@@H]3OC(C)(C)O[C@@H]3[C@H]1O)C2` were, in that order, 0.221 (inactive), 0.267, 0.204 and -5.4 (inactive).
